Bioassay records: PubChem BioAssay, National Center for Advancing Translational Sciences (NCATS)
ERK EGF inh = qHTS Assay for Inhibitors of the ERK Signaling Pathway using a Homogeneous Screening Assay; Stimulation with EGF; HEK293-V1b, EGF-stimulated phospho-ERK AlphaScreen; Potency, µM (series often up to 11.5 µM), inactives show at the top dose activity change, negative = inhibition, actives largely listed as inhibitors; 130,000 tested, 0.41% active; active = well fitted inhibition curve with a large enough effect;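 note: plate controls were stimulated vehicle wells for no effect and unstimulated vehicle basal for full effect; nearly all actives have a fitted effect of over 55% in size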
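Cell line HEK293 (stable V1b), low serum overnight. Pretreatment: compound 30 min, 37C. EGF 25 nM, 5 min. Detection: SureFire AlphaScreen, 5 h RT. AC50 via standard Hill equation.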
Numbers without * were called inactive; ! = not active in a repeat; [ ] = another dose, or the depositor's remark. Shown is part of a subset that was picked to be rich in hits. Potency is the fitted concentration of half-maximal effect.

C=CC[C@](C)(O)c1ccccc1 was read as ERK EGF inh -5%.
Screening CN(C)CC[C@H](c1ccc(Br)cc1)c1ccccn1 returned ERK EGF inh -7%[25.7 µM].
`CN(C)S(=O)(=O)c1ccc(-c2csc(N/N=C/c3ccco3)n2)cc1` gave ERK EGF inh 20µM*.
`N=c1ccn2c(n1)O[C@H]1[C@@H](O)[C@@H](CO)O[C@H]12` gave ERK EGF inh -31%.
CC(=O)SC1CC2=CC(=O)CC[C@]2(C)C2CC[C@@]3(C)[C@@H](CC[C@@]34CCC(=O)O4)C12 (some centres undefined) was read as ERK EGF inh 5%.
For COc1ccc(C2c3ccc4ccccc4c3Oc3ncn(CCCO)c(=N)c32)cc1 (centres undefined) the results were ERK EGF inh 40µM*.
CC(C)C[C@@H](CC(=O)N[C@H](CC(=O)N[C@@H]1CCNC[C@H]1C(=O)N[C@H](CC(=O)N[C@@H](CCC(=O)O)CC(=O)O)CC(C)C)C(C)C)NC(=O)[C@@H]1CNCC[C@H]1N was read as ERK EGF inh 3%.
CNC(=O)Oc1ccc2c(c1)[C@@]1(C)CCN(C)C1N2C (some centres undefined) was read as ERK EGF inh 19%.
Screening Cc1cc(=O)n2[nH]c(N)c(N=Nc3ccccc3)c2n1 returned ERK EGF inh 6%.
CC(=O)NC(=S)Nc1ccccc1N1CCN(C(=O)c2ccccc2)CC1 was read as ERK EGF inh 32µM*.
`Oc1cc2c(cc1O)C1c3ccc(O)c(O)c3OCC1(O)C2` (centres undefined) gave ERK EGF inh 11µM*!.
`COC(=O)N1[C@H]2CC[C@@]3(C)CC(=O)C[C@]1(C)C3c1ccccc12` gave ERK EGF inh 1%.
CS/C(=N\S(=O)(=O)c1cccs1)Nc1ccc(F)cc1 was read as ERK EGF inh -3%.
For Cn1c(=O)c(CCc2ccccc2)nc2cnc(N3CCNCC3)nc21 the results were ERK EGF inh -4%.
For O=C(c1ccco1)N1CCC2(CC1)CN(c1ccccc1)C2 the results were ERK EGF inh 0%.
COc1cc2c(cc1OC)C(/C=C/c1ccc(OC)c(OC)c1OC)=NCC2 was read as ERK EGF inh 18%.
CN(C)/N=N\c1nc[nH]c1C(N)=O was read as ERK EGF inh 3%[25.7 µM].
Screening C[C@H](NC(=O)c1nc[nH]c1C(=O)N[C@@H](Cc1ccccc1)C(=O)OCc1ccccc1)c1ccccc1 returned ERK EGF inh -8%[57.5 µM].
Screening O=C1c2ccccc2C(=O)c2c([N+](=O)[O-])ccc(O)c21 returned ERK EGF inh -14%[57.5 µM].
Cc1cc(NS(=O)(=O)c2ccc(Nc3nc(-c4ccc(O)cc4)cs3)cc2)no1 was read as ERK EGF inh 1%.
`COc1ccc(Oc2ncc3ncc(=O)n(Cc4cccc(OC)c4)c3n2)cc1` gave ERK EGF inh 10%.
Screening COc1ccc(N2CCC(CNC(=S)Nc3cc(C)cc(C)c3)C2)cc1 (centres undefined) returned ERK EGF inh 14µM*.
Screening COc1ccc(C)cc1-n1c(=O)c2ccccc2c2ccccc2c1=O returned ERK EGF inh 1%.
For C=C(C[C@]1(C(=O)OC)CC2(CC=C(C)C)C(=O)C(C(=O)CC(C)C)=C(O)C(CC=C(C)C)(C1)C2=O)C(=O)OC (some centres undefined) the results were ERK EGF inh -15%.
`CCC(Oc1ccc2c(=O)c(-c3ccccc3OC)coc2c1)C(=O)OCc1ccccc1` (centres undefined) gave ERK EGF inh 7%.
COCCCNC(=O)c1cc2cc(Br)ccc2oc1=O was read as ERK EGF inh 6%.
COc1cc(C(=O)Nc2ccc(Cl)c([N+](=O)[O-])c2)cc(OC)c1OC was read as ERK EGF inh 2%.
For CC(=O)N1/C(=C/c2ccc(N(C)C)cc2)C(=O)c2ccccc21 the results were ERK EGF inh 25µM*.
COc1cccc([C@@H]2Oc3ccc(Br)cc3C(=O)[C@H]2OC(=O)Nc2ccc(C)c(Br)c2)c1 was read as ERK EGF inh 4%.
Screening C[C@H]1C[C@@H]2[C@@H]([C@@H](O)C[C@@]3(C)[C@H]2CC[C@]3(O)C(=O)CO)[C@@]2(C)C=CC(=O)C=C12 returned ERK EGF inh 11%[25.7 µM].
Screening CCCCCCCCCCCCCCC[C@H](O)[C@@H](N)CO returned ERK EGF inh 7%.
Oc1c(CN2CCOCC2)cc2c(c1-c1c(O)c(CN3CCOCC3)cc3c1CCCC3)CCCC2 was read as ERK EGF inh -15%.
For Cc1ccc2c(c1)C(=O)[C@@]1(O)CCN(c3ccccc3)C1=N2 the results were ERK EGF inh -15%.
For COC(=O)/C(=N/Nc1ccccc1)N1CCCc2ccccc21 the results were ERK EGF inh -1%.
CC(C)[C@@H]1NC(=O)c2cc([N+](=O)[O-])cc(I)c2OCC[C@@H](C(N)=O)NC(=O)[C@H](CCC(=O)O)NC1=O was read as ERK EGF inh -5%.
`Cc1ccc(NC(=O)c2cccs2)cc1S(=O)(=O)Nc1cccc(Cl)c1` gave ERK EGF inh 20µM*.
COCOc1c2c(c(OCOC)c3c(OCOC)cccc13)/C(=N/NS(C)(=O)=O)C1=C2CCCC1 was read as ERK EGF inh -10%.
For Cc1cc(C(=O)CSc2nc3ccccc3[nH]2)c(C)n1Cc1ccco1 the results were ERK EGF inh 18µM*.
Screening O=C(O)CCC[C@H](O)\C=C/C=C/C=C/[C@H](O)C/C=C\CCCCCO returned ERK EGF inh -11%.
For Cc1nc(NCc2ccccc2)c2nc(-c3ccccc3)n(CC(C)(C)CN(C)C)c2n1 the results were ERK EGF inh 7%.
`O=C(O)c1ccc(/C=C2\SC(=S)N(Nc3ccccc3)C2=O)cc1` gave ERK EGF inh -11%[57.5 µM].
Screening CC(Nc1oc(-c2ccccc2)nc1-c1cccc2ccccc12)c1ccccc1 (centres undefined) returned ERK EGF inh -6%.
Screening COc1ccc2[nH]c3c(NCCC4=CCCCC4)ncnc3c2c1 returned ERK EGF inh 20µM*.
O=C(c1cccc(F)c1)N1CCC[C@@]2(CCN(Cc3ccccc3)C2)C1 was read as ERK EGF inh -8%.
Screening CC(=O)Oc1cc(OC(C)=O)c2c(=O)cc(-c3ccc(OC(C)=O)c(OC(C)=O)c3)oc2c1 returned ERK EGF inh 9%.
CCN1/C(=C/c2cc[n+](C)cc2)C=Cc2cc(C)ccc21 was read as ERK EGF inh 16µM*.
CCC(C)(C)C(=O)O[C@@H]1C[C@@H](C)C=C2C=C[C@H](C)[C@H](CC[C@@H]3C[C@@H](O)CC(=O)O3)[C@H]21 was read as ERK EGF inh 2%.
`O=C1C(Nc2ccccc2)=C(NS(=O)(=O)c2ccccc2)C(=O)c2ccccc21` gave ERK EGF inh 3%.
CC(C)Oc1ccc2c(=O)c(-c3ccccc3)coc2c1 was read as ERK EGF inh 18µM*.
`Cn1c(N2CCOCC2)c(/C=N/O)c2ccccc21` gave ERK EGF inh -16%.
For c1coc(CNc2ncnc3[nH]ncc23)c1 the results were ERK EGF inh -2%[57.5 µM].
Cc1nc2cc(C)c(C)cc2s1 was read as ERK EGF inh -20%[57.5 µM].
For Nc1ccccc1Nc1ccc([N+](=O)[O-])cc1[N+](=O)[O-] the results were ERK EGF inh -6%.
Cn1c(N=Nc2ccc(N3CCOCC3)cc2)[n+](C)c2ccccc21 was read as ERK EGF inh 16µM*.
